Experimental data: PubChem BioAssay (EPA / NIEHS)
Activity calls are given as the source filed them. How the source made its calls: active means hit-call score of the fitted dose curve at least 0.9, where 1 is the maximum; inactive means score below 0.9.

Columns and labels:
Conditions in all cases: mRNA level, 48 h; actives raise or lower the signal
[1] = read-out: Cytochrome P450 (CYP2B6), CYP2B6 (gene 1555); assay: LTEA_HepaRG_CYP2B6: Life Technologies and Expression Analysis (LTEA) Assay for Cytochrome P450 (CYP2B6) using HepaRG (AID 2283481)
How it was run: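 Differentiated human HepaRG cells in serum-free induction medium, dosed in duplicate for 48 h over 8 half-log concentrations topping at 100 uM (0.5% DMSO). CYP2B6 mRNA measured by TaqMan qRT-PCR, normalized to ACTB, GAPDH, POLR2A; bidirectional fit versus DMSO.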

[2] = read-out: Cytochrome P450 2C19 (Homo sapiens) (UniProt P33261); assay: LTEA_HepaRG_CYP2C19: Life Technologies and Expression Analysis (LTEA) Assay for CYP2C19 using HepaRG (AID 2283482)
How it was run: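 Differentiated HepaRG cells in serum-free induction medium exposed 48 h in duplicate, 8 concentrations from 100 uM by half-log steps in 0.5% DMSO. CYP2C19 mRNA measured by TaqMan qRT-PCR, normalized to ACTB, GAPDH, POLR2A. Bidirectional fit versus DMSO.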

[3] = read-out: CYP2C8 (gene 1558); assay: LTEA_HepaRG_CYP2C8: Life Technologies and Expression Analysis (LTEA) Assay for CYP2C8 using HepaRG (AID 2283483)
How it was run: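 Differentiated HepaRG cells in serum-free induction medium exposed 48 h in duplicate to 8 half-log concentrations from 100 uM in 0.5% DMSO. CYP2C8 mRNA by qRT-PCR normalized to ACTB, GAPDH, POLR2A; bidirectional fit versus DMSO.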

[4] = read-out: CYP2C9 (gene 1559); assay: LTEA_HepaRG_CYP2C9: Life Technologies and Expression Analysis (LTEA) Assay for CYP2C9 using HepaRG (AID 2283484)
How it was run: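 Differentiated human HepaRG cells in serum-free induction medium were exposed 48 h to chemicals in 8-point half-log series from 100 uM (0.5% DMSO), in duplicate. CYP2C9 mRNA was measured by qRT-PCR, normalized to ACTB/GAPDH/POLR2A, with bidirectional fitting versus DMSO.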

[5] = read-out: CYP2E1 (gene 1571); assay: LTEA_HepaRG_CYP2E1: Life Technologies and Expression Analysis (LTEA) Assay for CYP2E1 using HepaRG (AID 2283485)
How it was run: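 HepaRG cells in serum-free induction medium exposed 48 h to test chemicals, 8 half-log concentrations up to 100 uM in 0.5% DMSO, duplicate. CYP2E1 mRNA by qRT-PCR, normalized to ACTB, GAPDH, POLR2A; bidirectional fit versus DMSO.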

[6] = read-out: CYP4A11 (gene 1579); assay: LTEA_HepaRG_CYP4A11: Life Technologies and Expression Analysis (LTEA) Assay for CYP4A11 using HepaRG (AID 2283486)
How it was run: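 Differentiated HepaRG cells, 48 h after plating, exposed in duplicate for 48 h to 8 half-log concentrations up to 100 uM in 0.5% DMSO in serum-free induction medium. CYP4A11 mRNA measured by TaqMan qRT-PCR, normalized to ACTB, GAPDH and POLR2A.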

[7] = read-out: Cytochrome P450 3A4 (Homo sapiens) (UniProt P08684); assay: LTEA_HepaRG_CYP3A4: Life Technologies and Expression Analysis (LTEA) Assay for CYP3A4 using HepaRG (AID 2283487)
How it was run: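 In a human hepatic line (HepaRG), duplicate wells were treated 48 h with up to 100 uM chemical in half-log dilutions. Endpoint: CYP3A4 mRNA induction or loss relative to 0.5% DMSO vehicle, by qRT-PCR.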

[8] = read-out: DNA damage-inducible transcript 3 (DDIT3), DDIT3 (gene 1649); assay: LTEA_HepaRG_DDIT3: Life Technologies and Expression Analysis (LTEA) Assay for DNA damage-inducible transcript 3 (DDIT3) using HepaRG (AID 2283488)
How it was run: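 Differentiated human HepaRG cells in serum-free induction medium were exposed in duplicate for 48 h to 8 concentrations (top 100 uM, half-log steps, 0.5% DMSO). DDIT3 mRNA measured by TaqMan qRT-PCR, normalized to ACTB/GAPDH/POLR2A; bidirectional fit versus DMSO.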

[9] = read-out: Pro-epidermal growth factor (Homo sapiens) (UniProt P01133); assay: LTEA_HepaRG_EGF: Life Technologies and Expression Analysis (LTEA) Assay for Epidermal growth factor (EGF) using HepaRG (AID 2283489)
How it was run: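 HepaRG cells (~100,000/well, 48 h pre-culture) exposed in duplicate for 48 h in serum-free induction medium to 8 half-log concentrations up to 100 uM in 0.5% DMSO. EGF mRNA by qRT-PCR, normalized to ACTB/GAPDH/POLR2A; bidirectional fit versus DMSO.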

[10] = read-out: Early growth response protein 1 (EGR1) transcription factor, EGR1 (gene 1958); assay: LTEA_HepaRG_EGR1: Life Technologies and Expression Analysis (LTEA) Assay for Early growth response protein 1 (EGR1) transcription factor using HepaRG (AID 2283490)
How it was run: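 Differentiated HepaRG cells in serum-free induction medium exposed 48 hours, duplicate, to 8 half-log concentrations up to 100 uM in 0.5% DMSO. EGR1 mRNA measured by TaqMan qRT-PCR, normalized to ACTB, GAPDH, POLR2A; bidirectional fit versus DMSO.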

[11] = read-out: Ezrin (EZR), EZR (gene 7430); assay: LTEA_HepaRG_EZR: Life Technologies and Expression Analysis (LTEA) Assay for Ezrin (EZR) using HepaRG (AID 2283491)
How it was run: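 Gain or loss of EZR mRNA is scored relative to 0.5% DMSO in human HepaRG cultures treated 48 h with test chemicals in duplicate, eight half-log concentrations from 100 uM.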

[12] = read-out: Cytochrome P450 3A7 (Homo sapiens) (UniProt P24462); assay: LTEA_HepaRG_CYP3A7: Life Technologies and Expression Analysis (LTEA) Assay for CYP3A7 using HepaRG (AID 2283492)
How it was run: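 Differentiated HepaRG cells in serum-free induction medium exposed 48 h in duplicate to 8-point half-log series from 100 uM top in 0.5% DMSO. CYP3A7 mRNA by qRT-PCR, normalized to ACTB/GAPDH/POLR2A, bidirectional fit versus DMSO.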

[13] = read-out: CYP3A5 (gene 1577); assay: LTEA_HepaRG_CYP3A5: Life Technologies and Expression Analysis (LTEA) Assay for CYP3A5 using HepaRG (AID 2283493)
How it was run: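 Differentiated HepaRG cells in serum-free induction medium were dosed 48 h with test chemicals (8-point half-log series, top 100 uM, 0.5% DMSO, duplicate). CYP3A5 mRNA measured by qRT-PCR, normalized to ACTB, GAPDH, POLR2A; bidirectional fit versus DMSO.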

[14] = read-out: Fatty Acid-Binding Protein 1 (FABP1), FABP1 (gene 2168); assay: LTEA_HepaRG_FABP1: Life Technologies and Expression Analysis (LTEA) Assay for Fatty Acid-Binding Protein 1 (FABP1) using HepaRG (AID 2283494)
How it was run: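 Differentiated human HepaRG cells exposed 48 h in serum-free induction medium to eight half-log concentrations up to 100 uM (0.5% DMSO), duplicate. FABP1 mRNA by qRT-PCR, normalised to ACTB, GAPDH, POLR2A; bidirectional fitting against DMSO.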

[15] = read-out: Cytochrome P450 4A22 (Homo sapiens) (UniProt Q5TCH4); assay: LTEA_HepaRG_CYP4A22: Life Technologies and Expression Analysis (LTEA) Assay for Cytochrome P450 4A22 (CYP4A22) using HepaRG (AID 2283495)
How it was run: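 Differentiated HepaRG cells in serum-free induction medium exposed 48 h in duplicate to eight half-log concentrations up to 100 uM in 0.5% DMSO. CYP4A22 mRNA quantified by TaqMan qRT-PCR, normalized to ACTB, GAPDH and POLR2A; bidirectional fit versus DMSO.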

[16] = read-out: Cytochrome P450 7A1 (Homo sapiens) (UniProt P22680); assay: LTEA_HepaRG_CYP7A1: Life Technologies and Expression Analysis (LTEA) Assay for Cytochrome P450 7A1 (CYP7A1) using HepaRG (AID 2283496)
How it was run: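 Gene expression endpoint in human HepaRG liver cells treated for 48 h with test chemicals (up to 100 uM, 0.5% DMSO). Values come from bidirectional concentration-response fitting versus DMSO.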

[17] = read-out: Glutathione S-Transferase (GSTA2), GSTA2 (gene 2939); assay: LTEA_HepaRG_GSTA2: Life Technologies and Expression Analysis (LTEA) Assay for Glutathione S-Transferase (GSTA2) using HepaRG (AID 2283497)
How it was run: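 Differentiated human HepaRG cells were exposed in duplicate for 48 h in serum-free induction medium, 8 points from 100 uM top in half-log steps, 0.5% DMSO. GSTA2 mRNA was measured by TaqMan qRT-PCR, normalized to ACTB, GAPDH and POLR2A; bidirectional fit versus DMSO.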

[18] = read-out: Glutamate-cysteine ligase catalytic (GCLC), GCLC (gene 2729); assay: LTEA_HepaRG_GCLC: Life Technologies and Expression Analysis (LTEA) Assay for Glutamate-cysteine ligase catalytic (GCLC) using HepaRG (AID 2283498)
How it was run: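 Differentiated HepaRG cells exposed 48 h in serum-free induction medium, eight-point half-log series topping at 100 uM in 0.5% DMSO, duplicates. GCLC mRNA by qRT-PCR normalized to ACTB, GAPDH and POLR2A, fitted bidirectionally versus DMSO.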

[19] = read-out: growth arrest and DNA damage 45 (GADD45G), GADD45G (gene 10912); assay: LTEA_HepaRG_GADD45G: Life Technologies and Expression Analysis (LTEA) Assay for growth arrest and DNA damage 45 (GADD45G) using HepaRG (AID 2283499)
How it was run: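 Differentiated human HepaRG cells, 48 h post-plating, exposed 48 h in serum-free induction medium to 8 half-log concentrations (top 100 uM, 0.5% DMSO) in duplicate. GADD45G mRNA measured by Fluidigm TaqMan qRT-PCR, normalized to ACTB, GAPDH, POLR2A; bidirectional fit versus DMSO.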

[20] = read-out: Glutamate-cysteine ligase regulatory (GCLM), GCLM (gene 2730); assay: LTEA_HepaRG_GCLM: Life Technologies and Expression Analysis (LTEA) Assay for Glutamate-cysteine ligase regulatory (GCLM) using HepaRG (AID 2283500)
How it was run: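 Differentiated human HepaRG cells exposed 48 h in serum-free induction medium to 8-point half-log concentrations (top 100 uM, 0.5% DMSO), in duplicate. GCLM mRNA quantified by qRT-PCR, normalized to ACTB, GAPDH, POLR2A; bidirectional fitting versus DMSO.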

Measured: AC50

Sequence of Cytochrome P450 3A4 (Homo sapiens) (P08684 whole entry, looked up): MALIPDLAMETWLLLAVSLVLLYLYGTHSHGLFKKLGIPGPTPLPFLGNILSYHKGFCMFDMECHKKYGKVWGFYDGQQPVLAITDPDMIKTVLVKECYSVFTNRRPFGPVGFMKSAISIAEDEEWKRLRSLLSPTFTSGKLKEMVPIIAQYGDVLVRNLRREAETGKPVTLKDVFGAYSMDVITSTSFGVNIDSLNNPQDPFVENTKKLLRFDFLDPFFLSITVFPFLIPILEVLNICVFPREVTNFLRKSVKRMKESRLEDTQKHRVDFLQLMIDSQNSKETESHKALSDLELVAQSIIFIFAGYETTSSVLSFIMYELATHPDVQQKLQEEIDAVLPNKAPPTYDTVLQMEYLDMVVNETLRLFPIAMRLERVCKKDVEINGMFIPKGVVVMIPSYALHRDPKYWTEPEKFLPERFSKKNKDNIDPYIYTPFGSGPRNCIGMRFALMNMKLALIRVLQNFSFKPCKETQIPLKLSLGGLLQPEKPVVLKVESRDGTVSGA
Sequence of Cytochrome P450 3A7 (Homo sapiens) (P24462 whole entry, looked up): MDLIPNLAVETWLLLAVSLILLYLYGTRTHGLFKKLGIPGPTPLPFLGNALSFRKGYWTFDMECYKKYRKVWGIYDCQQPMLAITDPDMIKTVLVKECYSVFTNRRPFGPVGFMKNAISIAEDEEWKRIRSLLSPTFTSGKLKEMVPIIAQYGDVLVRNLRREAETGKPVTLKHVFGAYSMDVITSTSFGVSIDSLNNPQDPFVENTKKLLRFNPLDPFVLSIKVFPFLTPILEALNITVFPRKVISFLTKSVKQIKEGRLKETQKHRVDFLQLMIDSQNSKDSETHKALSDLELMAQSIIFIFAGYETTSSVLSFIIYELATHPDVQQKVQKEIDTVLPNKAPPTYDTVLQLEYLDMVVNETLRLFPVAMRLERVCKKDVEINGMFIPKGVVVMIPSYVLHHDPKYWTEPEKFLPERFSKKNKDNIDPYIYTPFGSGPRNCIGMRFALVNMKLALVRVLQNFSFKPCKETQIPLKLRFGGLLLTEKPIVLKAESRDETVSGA
Sequence of Cytochrome P450 2C19 (Homo sapiens) (P33261 whole entry, looked up): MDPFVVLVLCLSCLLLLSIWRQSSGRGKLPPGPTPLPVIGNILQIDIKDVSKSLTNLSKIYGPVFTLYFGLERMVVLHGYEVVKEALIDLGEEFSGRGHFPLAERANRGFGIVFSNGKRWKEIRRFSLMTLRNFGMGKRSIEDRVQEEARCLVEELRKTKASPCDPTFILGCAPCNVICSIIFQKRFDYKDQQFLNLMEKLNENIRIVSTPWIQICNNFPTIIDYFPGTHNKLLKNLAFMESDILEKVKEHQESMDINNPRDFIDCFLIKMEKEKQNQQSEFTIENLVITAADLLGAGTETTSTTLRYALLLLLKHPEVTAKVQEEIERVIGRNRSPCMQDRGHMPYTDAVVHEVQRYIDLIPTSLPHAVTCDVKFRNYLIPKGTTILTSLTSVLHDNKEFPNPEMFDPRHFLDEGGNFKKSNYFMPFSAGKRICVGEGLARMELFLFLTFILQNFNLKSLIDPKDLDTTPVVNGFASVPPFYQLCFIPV

COC(=O)c1ccccc1C(=O)OC
inactive: [1] | [2] | [3] | [4] | [5] | [6] | [7] | [8] | [9] | [10] | [11] | [12] | [13] | [14] | [15] | [16] | [17] | [18] | [19] | [20]

N#Cc1cc(Br)c(O)c(Br)c1
active: [1] 9.97 µM | [2] 13.9 µM | [3] 25.3 µM | [4] 14.4 µM | [5] 17.1 µM | [6] 26.6 µM | [7] 16.1 µM | [8] 68.3 µM | [9] 15.3 µM | [10] 10 µM | [12] 11.3 µM | [13] 9.58 µM | [14] 13 µM | [15] 25 µM | [16] 19.1 µM | [17] 22 µM | [18] 10.3 µM | [19] 71.4 µM | [20] 1.34 µM
inactive: [11]

Cc1c(F)c(F)c(COC(=O)C2C(/C=C(\Cl)C(F)(F)F)C2(C)C)c(F)c1F (stereo not given)
inactive: [1] | [2] | [3] | [4] | [6] | [7] | [8] | [10] | [11] | [12] | [13] | [15] | [16] | [17] | [18] | [19] | [20]
active: [5] 72.3 µM | [9] 50 µM | [14] 63.1 µM
